biological target: POU1 (OCT1 POU domain);BOB1 (OBF1, OCA-B) (human;human, UniProt P14859;Q16633 260-458;1-256, |); experiment: EMSA-SELEX-seq; with BOB1 (ternary complex band); 20 mM Tris-HCl pH 7.6, 140 mM NaCl, 10% glycerol, 0.5 mM EDTA, 0.05% Triton X-100, 0.1 mg/mL BSA, 0.1 mg/mL poly(dI-dC), 5 mM DTT, room temperature, 20 min; high values mean tight binding; details: protein: recombinant;recombinant; copies: 1;1; dsDNA, one strand shown
Summary of the method: (§1)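 A double-stranded random 35-nt library (300 ng, PCR-amplified) was incubated with 30 ng tagged POU-domain protein, with or without 28 ng coactivator protein, in 20 μL Tris–HCl pH 7.6 binding buffer for 20 min at RT. The proteins had been expressed in E. coli BL21, purified under denaturing conditions and renatured. Complex bands from native 6% PAGE were eluted and PCR-amplified over four rounds, then sequenced on Illumina. For binding preference, the percentage of sequenced 8-mers matching a motif pattern was calculated.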

Row | Sequence | binding signal
1 | ACTGAAAA | 0.0328 % of ANNNNAAN 8-mers
2 | AGCGAAAG | 0.0332 % of ANNNNAAN 8-mers
3 | AGAGCAAT | 0.0332 % of ANNNNAAN 8-mers
4 | ACAAAAAT | 0.114 % of ANNNNAAN 8-mers
5 | AGACGAAA | 0.0343 % of ANNNNAAN 8-mers
6 | ATGCTAAG | 0.0777 % of ANNNNAAN 8-mers
7 | AACCCAAT | 0.0273 % of ANNNNAAN 8-mers
8 | AGCTGAAT | 0.0492 % of ANNNNAAN 8-mers
9 | ATCACAAG | 0.0328 % of ANNNNAAN 8-mers
10 | AACGGAAT | 0.0601 % of ANNNNAAN 8-mers
11 | AGTGTAAC | 0.0234 % of ANNNNAAN 8-mers
12 | AAGATAAT | 0.0819 % of ANNNNAAN 8-mers
13 | ATTGAAAT | 0.189 % of ANNNNAAN 8-mers
14 | AAGGAAAT | 0.288 % of ANNNNAAN 8-mers
15 | ACATGAAC | 0.0304 % of ANNNNAAN 8-mers
16 | AGTCTAAA | 0.0398 % of ANNNNAAN 8-mers
17 | AATAGAAG | 0.0558 % of ANNNNAAN 8-mers
18 | AAGAAAAG | 0.0905 % of ANNNNAAN 8-mers
19 | ACTACAAA | 0.0285 % of ANNNNAAN 8-mers
20 | AGAACAAG | 0.0219 % of ANNNNAAN 8-mers

Row | Sequence | binding signal
21 | ACTTAAAA | 0.0464 % of ANNNNAAN 8-mers
22 | AACAGAAC | 0.018 % of ANNNNAAN 8-mers
23 | ACAGGAAT | 0.0476 % of ANNNNAAN 8-mers
24 | ACTGAAAG | 0.0273 % of ANNNNAAN 8-mers
25 | ATTCGAAC | 0.0324 % of ANNNNAAN 8-mers
26 | ACGCGAAC | 0.0109 % of ANNNNAAN 8-mers
27 | ACTGTAAG | 0.0265 % of ANNNNAAN 8-mers
28 | AAAGGAAT | 0.0901 % of ANNNNAAN 8-mers
29 | ATGAGAAA | 0.0738 % of ANNNNAAN 8-mers
30 | AATAGAAA | 0.0858 % of ANNNNAAN 8-mers
31 | ATCTAAAT | 0.123 % of ANNNNAAN 8-mers
32 | ACAACAAT | 0.023 % of ANNNNAAN 8-mers
33 | ATCTGAAA | 0.0472 % of ANNNNAAN 8-mers
34 | AACACAAA | 0.0648 % of ANNNNAAN 8-mers
35 | AATTGAAT | 0.127 % of ANNNNAAN 8-mers
36 | AGAACAAT | 0.0293 % of ANNNNAAN 8-mers
37 | ATTCTAAT | 0.12 % of ANNNNAAN 8-mers
38 | ATGAAAAT | 0.619 % of ANNNNAAN 8-mers
39 | AGCGTAAA | 0.0347 % of ANNNNAAN 8-mers

biological target: T1, POU2 (OCT2 POU domain);BOB1 (OBF1, OCA-B) (human;human, UniProt P09086;Q16633 175-386;1-256, |); experiment: as above; details: protein: recombinant;recombinant; copies: 1;1; dsDNA, one strand shown
T1 sequence 1: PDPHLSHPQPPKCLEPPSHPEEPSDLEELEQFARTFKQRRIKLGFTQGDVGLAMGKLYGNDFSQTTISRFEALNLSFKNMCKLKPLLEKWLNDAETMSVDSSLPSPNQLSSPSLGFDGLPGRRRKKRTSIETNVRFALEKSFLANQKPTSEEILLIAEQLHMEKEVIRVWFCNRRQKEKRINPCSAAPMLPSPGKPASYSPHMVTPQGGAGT
T1 sequence 2: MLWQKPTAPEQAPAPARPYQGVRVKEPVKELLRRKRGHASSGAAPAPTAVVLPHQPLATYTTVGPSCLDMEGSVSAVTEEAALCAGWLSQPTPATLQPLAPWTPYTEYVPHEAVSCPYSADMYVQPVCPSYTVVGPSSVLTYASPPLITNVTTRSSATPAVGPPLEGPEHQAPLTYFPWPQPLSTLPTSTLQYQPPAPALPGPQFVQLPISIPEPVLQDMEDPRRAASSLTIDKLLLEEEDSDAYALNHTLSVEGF
Summary of the method: as §1

Row | Sequence | binding signal
40 | ACTGAAAA | 0.0363 % of ANNNNAAN 8-mers
41 | AGCGAAAG | 0.0239 % of ANNNNAAN 8-mers
42 | AGAGCAAT | 0.0363 % of ANNNNAAN 8-mers
43 | ACAAAAAT | 0.0768 % of ANNNNAAN 8-mers
44 | AGACGAAA | 0.0264 % of ANNNNAAN 8-mers
45 | ATGCTAAG | 0.0726 % of ANNNNAAN 8-mers
46 | AACCCAAT | 0.0223 % of ANNNNAAN 8-mers
47 | AGCTGAAT | 0.0471 % of ANNNNAAN 8-mers
48 | ATCACAAG | 0.0446 % of ANNNNAAN 8-mers
49 | AACGGAAT | 0.0627 % of ANNNNAAN 8-mers
50 | AGTGTAAC | 0.0272 % of ANNNNAAN 8-mers
51 | AAGATAAT | 0.129 % of ANNNNAAN 8-mers
52 | ATTGAAAT | 0.137 % of ANNNNAAN 8-mers
53 | AAGGAAAT | 0.171 % of ANNNNAAN 8-mers
54 | ACATGAAC | 0.019 % of ANNNNAAN 8-mers
55 | AGTCTAAA | 0.0504 % of ANNNNAAN 8-mers
56 | AATAGAAG | 0.057 % of ANNNNAAN 8-mers
57 | AAGAAAAG | 0.0652 % of ANNNNAAN 8-mers
58 | ACTACAAA | 0.0256 % of ANNNNAAN 8-mers
59 | AGAACAAG | 0.0231 % of ANNNNAAN 8-mers

Row | Sequence | binding signal
60 | ACTTAAAA | 0.052 % of ANNNNAAN 8-mers
61 | AACAGAAC | 0.0231 % of ANNNNAAN 8-mers
62 | ACAGGAAT | 0.0702 % of ANNNNAAN 8-mers
63 | ACTGAAAG | 0.0231 % of ANNNNAAN 8-mers
64 | ATTCGAAC | 0.0396 % of ANNNNAAN 8-mers
65 | ACGCGAAC | 0.0165 % of ANNNNAAN 8-mers
66 | ACTGTAAG | 0.0264 % of ANNNNAAN 8-mers
67 | AAAGGAAT | 0.0925 % of ANNNNAAN 8-mers
68 | ATGAGAAA | 0.0792 % of ANNNNAAN 8-mers
69 | AATAGAAA | 0.071 % of ANNNNAAN 8-mers
70 | ATCTAAAT | 0.123 % of ANNNNAAN 8-mers
71 | ACAACAAT | 0.0305 % of ANNNNAAN 8-mers
72 | ATCTGAAA | 0.0545 % of ANNNNAAN 8-mers
73 | AACACAAA | 0.0438 % of ANNNNAAN 8-mers
74 | AATTGAAT | 0.125 % of ANNNNAAN 8-mers
75 | AGAACAAT | 0.038 % of ANNNNAAN 8-mers
76 | ATTCTAAT | 0.152 % of ANNNNAAN 8-mers
77 | ATGAAAAT | 0.518 % of ANNNNAAN 8-mers
78 | AGCGTAAA | 0.0396 % of ANNNNAAN 8-mers

Source: paper PMC10812921, “Transcriptional Coactivator BOB1 (OBF1, OCA-B) Modulates the Specificity of DNA Recognition by the POU-Domain Factors OCT1 and OCT2 in a Monomeric Configuration”
